From the supplement of paper PMC6897291

Tested on: RIVA
Assay: growth inhibition by drug plus 177Lu-lilotomab satetraxetan (1 - RLU/untreated control) (fraction); higher = stronger inhibition
Details: 177Lu-lilotomab satetraxetan 0.5 ug/ml
Description: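 RIVA (RI-1) ABC-DLBCL cells were pretreated or not for 18 h with 0.5 ug/ml 177Lu-lilotomab satetraxetan (600 MBq/mg), washed and seeded (3000 cells/well) on 384-well plates pre-printed with the Selleck Cambridge Cancer Compound library. Viability was read by RealTime-Glo luminescence on days 3-6 after seeding. Effect = 1 - RLU/mean RLU of the 48 untreated no-drug control wells per plate; Bliss score = (M-E)/(1-Fa).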

SMILES | growth inhibition by drug plus 177Lu-lilotomab satetraxetan (10 nM, time (day): 3) | growth inhibition by drug plus 177Lu-lilotomab satetraxetan (10 nM, time (day): 4) | growth inhibition by drug plus 177Lu-lilotomab satetraxetan (10 nM, time (day): 5) | growth inhibition by drug plus 177Lu-lilotomab satetraxetan (10 nM, time (day): 6) | growth inhibition by drug plus 177Lu-lilotomab satetraxetan (100 nM, time (day): 3) | growth inhibition by drug plus 177Lu-lilotomab satetraxetan (100 nM, time (day): 4) | growth inhibition by drug plus 177Lu-lilotomab satetraxetan (100 nM, time (day): 5) | growth inhibition by drug plus 177Lu-lilotomab satetraxetan (100 nM, time (day): 6)
C[C@@H](O[C@H]1OCCN(Cc2n[nH]c(=O)[nH]2)[C@H]1c1ccc(F)cc1)c1cc(C(F)(F)F)cc(C(F)(F)F)c1 [Aprepitant (MK-0869)] | 0.306 | 0.465 | 0.481 | 0.488 | 0.319 | 0.43 | 0.441 | 0.419
CC(c1cc2ccccc2s1)N(O)C(N)=O (stereo not given) [Zileuton] | 0.389 | 0.507 | 0.537 | 0.547 | 0.4 | 0.496 | 0.496 | 0.482
N#Cc1ccc(NC(=O)Nc2ccccc2Br)c2n[nH]nc12 | 0.534 | 0.601 | 0.605 | 0.619 | 0.463 | 0.528 | 0.544 | 0.542
Cc1cn(-c2cc(NC(=O)c3ccc(C)c(Nc4nccc(-c5cccnc5)n4)c3)cc(C(F)(F)F)c2)cn1 [Nilotinib (AMN-107)] | 0.372 | 0.516 | 0.522 | 0.537 | 0.362 | 0.471 | 0.491 | 0.466
N#CCNC(=O)c1ccc(-c2ccnc(Nc3ccc(N4CCOCC4)cc3)n2)cc1 | 0.481 | 0.53 | 0.555 | 0.562 | 0.347 | 0.434 | 0.447 | 0.446
